This passage reports AC50 and outcome results from PubChem BioAssay (EPA / NIEHS).

Test [1] can be described thus: CCTE_Mundy_HCI_Cortical_Synap_Neur_Matur_NeuronCount: CCTE's Synaptogenesis and Neurite Maturation Assay in rat cortical cells for Neuron Count, Mundy Lab (AID 2284242; active means hit-call score of the fitted dose curve at least 0.9, where 1 is the maximum;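 further: neuron number from Hoechst nuclei and MAP2 staining by high-content imaging; hits reduce neuron count versus DMSO baseline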). The gist of the method:
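Rat primary cortical cells received AraC at DIV 5 to arrest glia, then were dosed with chemicals at DIV 7 through DIV 12. Fixed cells were stained for nuclei, MAP2 and synaptophysin, and neurons were counted by high-content imaging relative to DMSO.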

Read-out in test [2]: Collagen I, COL1A1 (gene 1277)
In words: BSK_MyoF_CollagenI: BioMAP Diversity Plus: MyoF Assay for Collagen I Biomarker Activity (AID 2284238). Conditions: primary human lung fibroblasts. A digest of the protocol: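 Measured by ELISA: Collagen I from human lung fibroblasts 24 h after compound addition, analysed for signal gain with DMSO as baseline; overt toxicity read from SRB staining of parallel cultures at the same time.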

Read-out in test [3]: Interleukin 17F (IL17F), IL17F (gene 112744)
In words: BSK_BT_xIL17F: BioMAP Diversity Plus: BT Assay for Interleukin 17F (IL17F) Biomarker Activity (AID 2284243). The note with it: primary human B cells with PBMC. The gist of the method: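 Luminex readout of IL-17F secretion, 24 h; cells: human B cells with PBMC; positive-direction analysis, DMSO control.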

Read-out in test [4]: Actin alpha 1 (ACTA1), ACTA1 (gene 58)
In words: BSK_MyoF_ACTA1: BioMAP Diversity Plus: MyoF Assay for Actin alpha 1 (ACTA1) Biomarker Activity (AID 2284244). The note with it: primary human lung fibroblasts. A digest of the protocol:
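Human lung fibroblasts (MyoF system) dosed with test chemical for 24 h; α-SMA measured by ELISA. Gain of signal fitted relative to DMSO negative control as baseline.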

Read-out in test [5]: Interleukin 2 (IL2), IL2 (gene 3558)
The experiment in a line: BSK_BT_xIL2: BioMAP Diversity Plus: BT Assay for Interleukin 2 (IL2) Biomarker Activity (AID 2284245). The note with it: primary human B cells with PBMC. A digest of the protocol:
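Human B cells co-cultured with PBMC, exposed to test chemical for 24 h. Secreted IL-2 quantified by Luminex xMAP bead immunoassay; activity fitted in the positive direction relative to DMSO vehicle baseline.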

Read-out in test [6]: Basic fibroblast growth factor (bFGF), FGF2 (gene 2247)
The experiment in a line: BSK_MyoF_bFGF: BioMAP Diversity Plus: MyoF Assay for Basic fibroblast growth factor (bFGF) Biomarker Activity (AID 2284246). Conditions: primary human lung fibroblasts. The gist of the method: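 Human lung fibroblasts were dosed with chemicals and bFGF was quantified by ELISA 24 h later. Activity was fitted in the gain-of-signal direction relative to DMSO as negative control and baseline. Parallel SRB total-protein staining tracked overt cytotoxicity.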

Read-out in test [7]: Collagen IV, COL4A1 (gene 1282)
The experiment in a line: BSK_MyoF_CollagenIV: BioMAP Diversity Plus: MyoF Assay for Collagen IV Biomarker Activity (AID 2284247). The note with it: primary human lung fibroblasts. The gist of the method: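 Primary human lung fibroblasts were exposed to test chemicals and sampled 24 h after dosing. Collagen IV levels were measured by ELISA and fitted in the positive direction against DMSO as negative control and baseline.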

Results filed as inconclusive are left out. Calls of active or inactive are those of the source. How the source made its calls, unless noted: active means hit-call score of the fitted dose curve at least 0.9, where 1 is the maximum; inactive means score below 0.9.

Regarding `Oc1c(Cl)cc(Cl)c(Cl)c1Cc1c(O)c(Cl)cc(Cl)c1Cl`, in test [1], the AC50 (in general, the concentration at which the activity in the assay is half-maximal) was 5 µM (active).

As for `CC=Cc1ccc(OCC)c(O)c1`, the outcome in test [2], in test [3], in test [4], in test [5], in test [6] and in test [7] was inactive.

In the case of `CCCCCCCCCCCCCCCC(=O)OC/C=C(C)/C=C/C=C(C)/C=C/C1=C(C)CCCC1(C)C`, the outcome in test [2], in test [3], in test [4], in test [5], in test [6] and in test [7] was inactive.

For the molecule `CC(=O)c1c(C)c([N+](=O)[O-])c(C(C)(C)C)c([N+](=O)[O-])c1C`, the outcome in test [2], in test [4], in test [5], in test [6] and in test [7] was inactive. Also, the AC50 in test [3] was 20 µM (active).

As to `C=C(C)C(=O)OCCOCCOCCOC(=O)C(=C)C`, the outcome in test [2], in test [3], in test [4], in test [5], in test [6] and in test [7] was inactive.

On to `CC(C)(C)CC(C)(C)c1ccc(OCCOCC[N+](C)(C)Cc2ccccc2)cc1`, for which the AC50 is 5 µM (active) in test [2]; 8.64 µM (active) in test [3]; 8.1 µM (active) in test [4]; 6.28 µM (active) in test [5]; 8.49 µM (active) in test [6]; 8.51 µM (active) in test [7].

Regarding `c1ccc(Oc2ccccc2)cc1`, the result in test [2], in test [3], in test [4], in test [5], in test [6] and in test [7] was inactive.

`CN(C)C(=O)Nc1ccc(Oc2ccc(Cl)cc2)cc1`: the result in test [2], in test [3], in test [4], in test [6] and in test [7] was inactive. Further, in test [5], the AC50 was 20 µM (active).

Consider `c1ccc(CCc2ccccc2)cc1`, for which the AC50 in test [2] is 31.9 µM (active); in test [4] it was 13.7 µM (active); in test [6] it was 30.4 µM (active); in test [7], 31.5 µM (active). Also, the outcome in test [3] and in test [5] was inactive.

In the case of `CSCCC=O`, the result in test [2], in test [3], in test [4], in test [5], in test [6] and in test [7] was inactive.

On to `COc1ccc(CCN2CCC(Nc3nc4ccccc4n3Cc3ccc(F)cc3)CC2)cc1`, for which the AC50 is 8.62 µM (active) in test [2]; 6.67 µM (active) in test [3]; 8.05 µM (active) in test [4]; 6.51 µM (active) in test [5]; 7.78 µM (active) in test [6]. Further, the outcome in test [7] was inactive.

Turning to `CC(C=O)Cc1ccc(C(C)(C)C)cc1` (configuration not stated), the result in test [2], in test [3], in test [5], in test [6] and in test [7] was inactive. For the same molecule, the AC50 in test [4] was 31.6 µM (active).

As to `CS(=O)(=O)c1ccc(C2=C(c3ccccc3)C(=O)OC2)cc1`, the outcome in test [2], in test [3], in test [4], in test [5], in test [6] and in test [7] was inactive.

Take `C=C(C)[C@H]1CC=C(C)C(=O)C1`: the result in test [2], in test [3], in test [4], in test [5], in test [6] and in test [7] was inactive.

Consider `c1ccc2cc(Nc3ccc(Nc4ccc5ccccc5c4)cc3)ccc2c1`, for which the outcome in test [2], in test [3], in test [4], in test [5], in test [6] and in test [7] was inactive.

Regarding `O=C1c2ccccc2C(=O)c2c(O)ccc(O)c21`, the outcome in test [2], in test [4], in test [6] and in test [7] was inactive. Further, the AC50 in test [3] is 9.01 µM (active); in test [5] it was 3.97 µM (active).

As to `COc1cc(Cl)c(OC)cc1N`, the result in test [2], in test [3], in test [4], in test [5], in test [6] and in test [7] was inactive.

Take `CCCCCC(C=O)=Cc1ccccc1`: the outcome in test [2], in test [3], in test [5], in test [6] and in test [7] was inactive. Further, in test [4], the AC50 is 29.5 µM (active).

As for `CCN(CC)C(=O)N(CC)CC`, the result in test [2], in test [3], in test [4], in test [5], in test [6] and in test [7] was inactive.

As for `CC(C)(N=C=O)c1cccc(C(C)(C)N=C=O)c1`, the outcome in test [2], in test [3], in test [4], in test [5], in test [6] and in test [7] was inactive.

For `CC(=O)C1(C)CC2=C(CCCC2(C)C)CC1C` (configuration not stated), the AC50 in test [2] is 24.7 µM (active); in test [3], 30.5 µM (active); in test [4], 13.1 µM (active); in test [6], 29.3 µM (active); in test [7], 11.9 µM (active). Besides, the result in test [5] was inactive.

As for `Clc1cc(Cl)c(-c2c(Cl)c(Cl)cc(Cl)c2Cl)cc1Cl`, the AC50 in test [2] was 2.99 µM (active); in test [4], 4.98 µM (active); in test [5] it was 4.55 µM (active). Moreover, the result in test [3], in test [6] and in test [7] was inactive.
